Source: the supplement of paper PMC6555819

Test system: PXR:RXRa (NR concentration 270 nM, RXRa partner concentration 90 nM)
Assay: PBM binding z-score (relative to random genomic background probes); higher = stronger binding; sequences stand for … in GC…GCGATTGACAGCGTAGAATGAAGG
Summary of the method: (§1)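 The probes on custom Agilent 4×180K protein-binding microarrays were double-stranded, with 34-nt variable regions bearing direct-repeat seeds, single-nucleotide variants, half-site ablations and random human genomic background sequences. Incubation lasted 1 h with ligand-free nuclear receptor dimers in PBS pH 7.4, 2% milk, 0.02% Triton X-100, 1 mM DTT, 0.2 mg/mL BSA and 0.4 mg/ml salmon testes DNA. Antibodies against each partner (one per run) detected bound dimers, and fluorescence scans were regression-normalized. Binding z-scores take the random background probes as reference.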

| Sequence | PBM binding z-score |
| --- | --- |
| GCATATAGGTAATACCAGGTGAAAGTCCGATTGT | 0.0811 |
| TCAGAAAGGTGAAGGTAACTCAGGTACGCAGTCG | 1.12 |
| GGAACGAGGGCATACGAGTTGATAGCATGGCGAT | 3.18 |
| AGAATGAGGTTACCGAAGATCAGGGAAACGCTTG | 1.61 |
| CCGACTGGGGCAGAAAGGTAACCATACCATCCGG | -0.419 |
| AGTCACAGTTCACTAGGTAACGTAAGATTCAGCT | 1.35 |
| GATCGGAGGACAAGGTCAGAGCTTTGTCCGTAGA | 1.76 |
| CTCGAAAGGTCGGTTGAGGCGAGTATACGGATAA | 1.17 |
| ACAGACAGGTGTTGAAGGTAACTCAGGCTATCAT | -0.158 |
| GTACCAAGGTGAATAGGTCATTGATGAGTAGGCG | 2.62 |
| AGAATAAGGTTATTAAGATCAGGGAATTGCGGTC | 1.13 |
| ATTTCTAGGTAAAGATAGTTCAGTGAATGCAAAT | 1.08 |
| CGAACTAGGTCAAGGACTGTGAATCTCCGCACGC | 0.92 |
| TCTTGTAGATCAACAGGAGGTTAAGAATGATCGA | 0.825 |
| CGTCCAAGGTCAATGCTTGGTCAGTGAAAGCATT | 3.86 |
| CCTATTAGTCGACCATAAGGGCAACCGAAGCTCG | 0.26 |
| TATACAGGGTCAAAGGCGAGAGTACGAATGTCGA | 3.85 |
| TCTTGTAGATCAATAGAGGTTAAGGAAGTGCGCT | 2.58 |

Test system: PXR homodimer (NR concentration 270 nM)
Assay: as above
Summary of the method: as §1

| Sequence | PBM binding z-score |
| --- | --- |
| CGTCCAAGGTCATAGGAGATCAGTGAAGACAGAT | 1.37 |
| CCTTACGGGTCAAGGCTATAGCACGGGTGGTACG | -0.208 |
| CGAACGAGGGCATGAGTTGATAGCAAATGCCGAT | -0.209 |
| CCAGACAGGTGAGAAGGTAACTCCGCCTCGATTA | -0.154 |
| TCTACTAGTTGATTAGGGCAACCGAAACAGCGGA | -0.203 |
| GAGACAGGGTCAAGGCCAGAGTACGCGTATTGAT | -0.543 |
| TCTAGTTGGTCACGGAGGTCACTCACGACGGGTA | 1.36 |
| CTCGAAAGGTCGGTTGAGGTGTGTATACGGATAA | 0.289 |
| CCTACTGGGCCATTCAGAGTTCATTGATCATATG | 8.94 |
| CAGCCTAGGTTAGGGCCAGTATAGGAGGAACGTT | -0.655 |
| GCGACTGGGGCCAAGCAGGTTACCATAAGGTTGG | -0.184 |
| CGAACGAGGGCATGAGTTGATGGCAAATGCCGAT | -0.209 |
| GGAACGATGGCAAGTTGATAGCAGAGTTTGATGG | -0.221 |
| CGTCCAAGGTCAAAGGTCAGTCAAGAGATGACGG | 1.81 |
| CGTCCAAGGTCAAAGGTCAGTGCAGAGATGACGG | 2.79 |
| CCTTCTGGGCCAAAGGTCATTGATTCCAATGCTC | 1.51 |
| TTTTGTAGATCAAGCAGGTTAAGAAAGCCTGAGT | 0.386 |
| AAGACAGGGTCATCGTAGGCCAGAGTACGCACAG | 0.0301 |
| GCTAGCAGGCCATTTAGGTCACTCAATGACGGGC | 0.12 |
| AATACAGGGTCACTAGGCCAGAGTTGGTACGAAT | 0.712 |

| Sequence | PBM binding z-score |
| --- | --- |
| TCATATAGGTAATACAGGTGAAAGTGGGCATCTA | 0.455 |
| CGAACTAGGTCTAGGACAGTGAATCTCCGCACGC | -0.327 |
| GCATATAGGTAATACCAGGTGAAAGTCCGATTGT | 0.268 |
| TCAGAAAGGTGAAGGTAACTCAGGTACGCAGTCG | 0.164 |
| GGAACGAGGGCATACGAGTTGATAGCATGGCGAT | 0.351 |
| AGAATGAGGTTACCGAAGATCAGGGAAACGCTTG | -0.388 |
| CCGACTGGGGCAGAAAGGTAACCATACCATCCGG | -0.488 |
| AGTCACAGTTCACTAGGTAACGTAAGATTCAGCT | 0.619 |
| GATCGGAGGACAAGGTCAGAGCTTTGTCCGTAGA | -0.362 |
| CTCGAAAGGTCGGTTGAGGCGAGTATACGGATAA | -0.214 |
| ACAGACAGGTGTTGAAGGTAACTCAGGCTATCAT | 0.379 |
| GTACCAAGGTGAATAGGTCATTGATGAGTAGGCG | 0.883 |
| AGAATAAGGTTATTAAGATCAGGGAATTGCGGTC | 0.666 |
| ATTTCTAGGTAAAGATAGTTCAGTGAATGCAAAT | 1.16 |
| CGAACTAGGTCAAGGACTGTGAATCTCCGCACGC | -0.392 |
| TCTTGTAGATCAACAGGAGGTTAAGAATGATCGA | 0.00794 |
| CGTCCAAGGTCAATGCTTGGTCAGTGAAAGCATT | 0.527 |
| CCTATTAGTCGACCATAAGGGCAACCGAAGCTCG | 0.25 |
| TATACAGGGTCAAAGGCGAGAGTACGAATGTCGA | 0.6 |
| TCTTGTAGATCAATAGAGGTTAAGGAAGTGCGCT | 0.412 |
